Measured values from PubChem BioAssay (NCI).
Several values for one entry are separate records, joined by “and”; a condition that tells them apart may be missing. Equal entries are not always repeated. Compounds without any hit were thinned out: in the full panel of roughly 83,000, 20% have a hit.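 Results are percent growth after 48 hours of single-concentration exposure. 100 means growth as in untreated cells, lower positive values show inhibition; negative values down to -100 show cell death.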 Activity calls are given as the source filed them. Rule for the calls: active = growth percent below 10; inactive = the rest.

Legend:
Test in all cases: NCI-60 one-dose screen, 48 h (100 = growth as untreated, 0 = no growth, -100 = all killed)
Details in all cases: 10 µM unless noted
T-47D breast = tested on: T-47D breast
BT-549 breast = tested on: BT-549 breast
MDA-MB-435 melanoma = tested on: MDA-MB-435 melanoma
SW-620 colon = tested on: SW-620 colon
MCF7 breast = tested on: MCF7 breast
HCT-116 colon = tested on: HCT-116 colon
HCC-2998 colon = tested on: HCC-2998 colon
KM12 colon = tested on: KM12 colon

| Compound | growth (T-47D breast) | growth (BT-549 breast) | growth (MDA-MB-435 melanoma) | growth (SW-620 colon) | growth (MCF7 breast) | growth (HCT-116 colon) | growth (HCC-2998 colon) | growth (KM12 colon) |
| --- | --- | --- | --- | --- | --- | --- | --- | --- |
| Cc1ccc(C(=O)c2ccc(C)cc2)cc1 | 90.7% (inactive) and 94.9% (inactive) | 92% (inactive) | 103% (inactive) and 105% (inactive) | 104% (inactive) and 101% (inactive) | 99.9% (inactive) and 95.3% (inactive) | 92.5% (inactive) and 98% (inactive) | 87.5% (inactive) and 99.8% (inactive) | 102% (inactive) and 108% (inactive) |
| CCOC(=O)c1ccncc1 | 95% (inactive) | 109% (inactive) | 107% (inactive) | 104% (inactive) | 97.9% (inactive) | 107% (inactive) | 105% (inactive) | 105% (inactive) |
| O=C1c2cccnc2-c2ncccc21 | 98.9% [100 µM] (inactive) | 104% [100 µM] (inactive) | 103% [100 µM] (inactive) | 109% [100 µM] (inactive) | 109% [100 µM] (inactive) | 107% [100 µM] (inactive) | 112% [100 µM] (inactive) | 103% [100 µM] (inactive) |
| Nc1nc(-c2ccccn2)cc(-c2cc(-c3ccccn3)nc(N)n2)n1 | 109% (inactive) | 117% (inactive) | 119% (inactive) | 133% (inactive) | 92.2% (inactive) | 111% (inactive) | 104% (inactive) | 107% (inactive) |
| S=c1nn[nH]n1C1CCCCC1 | 124% (inactive) | 125% (inactive) | 102% (inactive) | 99.8% (inactive) | 101% (inactive) | 101% (inactive) | 113% (inactive) | 110% (inactive) |
| C(#CCN1CCOCC1)CCCN1CCOCC1 | 105% (inactive) and 101% (inactive) | 99.5% (inactive) and 53.3% (inactive) | 102% (inactive) and 101% (inactive) | 109% (inactive) and 106% (inactive) | 91.9% (inactive) and 99.5% (inactive) | 105% (inactive) and 107% (inactive) | 99.6% (inactive) and 98.9% (inactive) | 105% (inactive) and 106% (inactive) |
| Cc1ccc2cccc([N+](=O)[O-])c2n1 | 97.4% (inactive) and 97.8% (inactive) | 121% (inactive) and 93.5% (inactive) | 110% (inactive) and 108% (inactive) | 119% (inactive) and 103% (inactive) | 105% (inactive) and 95.7% (inactive) | 114% (inactive) and 97.7% (inactive) | 102% (inactive) and 103% (inactive) | 111% (inactive) and 107% (inactive) |
| O=[N+]([O-])c1ccc(N2CCN=N2)cc1 | 67.3% (inactive) | 85.3% (inactive) | 77.5% (inactive) | 81.8% (inactive) | 87.5% (inactive) | 81.7% (inactive) | 107% (inactive) | 77.3% (inactive) |
| O=C1c2ccccc2CN1c1ccccc1 | 95.8% (inactive) | 96.6% (inactive) | 97.9% (inactive) | 105% (inactive) | 106% (inactive) | 91.7% (inactive) | 128% (inactive) | 101% (inactive) |
| OC(CC(c1ccccc1)c1cccc2ccccc12)(c1ccccc1)c1ccccc1 (stereo not given) | 64% (inactive) and 81.8% (inactive) | 88.4% (inactive) | 96.9% (inactive) and 88.9% (inactive) | 77% (inactive) and 80.9% (inactive) | 79.1% (inactive) and 79.3% (inactive) | 58.9% (inactive) and 46.3% (inactive) | 98.9% (inactive) and 88.1% (inactive) | 89.2% (inactive) and 90.9% (inactive) |
| O=C1C=CC(n2cc(F)c(=O)[nH]c2=O)O1 (stereo not given) | 65.5% (inactive) | 43% (inactive) | 46.4% (inactive) | 79.7% (inactive) | 30.1% (inactive) | 40% (inactive) | 22.3% (inactive) | 51.6% (inactive) |
| CCOC(=N)c1ccc(C(=N)OCC)cc1 | 84% (inactive) | 98.2% (inactive) | 114% (inactive) | 119% (inactive) | 92.3% (inactive) | 96% (inactive) | 109% (inactive) | 105% (inactive) |
| Nc1ccc(Cl)c(S(=O)(=O)O)c1 | 92.4% (inactive) | 96% (inactive) | 107% (inactive) | 99.1% (inactive) | 101% (inactive) | 102% (inactive) | 110% (inactive) | 103% (inactive) |
| Cc1cc2ccccc2c2cc3ccccc3cc12 | 48% (inactive) | 93.7% (inactive) | 100% (inactive) | 90% (inactive) | 33.8% (inactive) | 93.8% (inactive) | 92.5% (inactive) | 82.1% (inactive) |
| CCOC(=O)c1csc(N)n1 | 104% (inactive) and 98.5% (inactive) | 102% (inactive) and 105% (inactive) | 99% (inactive) and 102% (inactive) | 104% (inactive) and 103% (inactive) | 91.8% (inactive) and 90.8% (inactive) | 107% (inactive) and 99.4% (inactive) | 115% (inactive) and 101% (inactive) | 110% (inactive) and 108% (inactive) |
| CCOP(C)(=O)/C(Cc1ccc(OC)c(OC)c1)=N\O (stereo not given) | 115% (inactive) | 115% (inactive) | 104% (inactive) | 99.2% (inactive) | 104% (inactive) | 103% (inactive) | 98.5% (inactive) | 101% (inactive) |
| OCc1ccccc1F | 95.9% (inactive) | 82.4% (inactive) | 97.6% (inactive) | 58% (inactive) | 72.2% (inactive) | 58.2% (inactive) | 93.2% (inactive) | 107% (inactive) |
| Clc1ccc(/C=C/c2ccc3ccccc3n2)cc1 | 18.6% (inactive) and 65.6% (inactive) and 52.5% (inactive) | 58.7% (inactive) and 107% (inactive) and 94.8% (inactive) | -38.5% (active) and 85.2% (inactive) and 92.6% (inactive) | 22.8% (inactive) and 108% (inactive) and 97.1% (inactive) | 15.1% (inactive) and 65.5% (inactive) and 67.1% (inactive) | 18.5% (inactive) and 77% (inactive) and 63.4% (inactive) | 7.83% (active) and 104% (inactive) and 91.5% (inactive) | 16.3% (inactive) and 97% (inactive) and 94.7% (inactive) |
| CCN(CC)Cc1cc2[nH]c3c4ccc(Cl)cc4ncc3c2cc1OC | 99.2% (inactive) and 94.2% (inactive) | 75.1% (inactive) and 82.2% (inactive) | 1.09% (active) and 44% (inactive) | 4.64% (active) and 25.5% (inactive) | 16.5% (inactive) and 64.2% (inactive) | -3.8% (active) and 7.95% (active) | 83.6% (inactive) and 101% (inactive) | 2.32% (active) and 42.7% (inactive) |
| N=C(N=C(N)N)N1CCOCC1 | 91.2% (inactive) and 95.4% (inactive) | 115% (inactive) and 103% (inactive) | 108% (inactive) and 106% (inactive) | 96.3% (inactive) and 103% (inactive) | 92.9% (inactive) and 91.5% (inactive) | 104% (inactive) and 96.4% (inactive) | 109% (inactive) and 97.1% (inactive) | 105% (inactive) and 100% (inactive) |
